Sampled rows, rich in hits. Any-hit rate of the full collection: about 11%.
L3MBTL1 inh: inhibitors of human L3MBTL1. Q9Y468. AlphaScreen L3MBTL1–H3K9me1 peptide binding. Potency, µM (doses to about 57.1 µM), for inactives: at the top dose activity, negative = inhibition, hits mostly inhibitors. 0.66% of 230,000 active; note: % is set by controls: 0 for no effect and ±100 for the full control effect; nearly all actives have a fitted effect of over 60% in size
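AlphaScreen assay: L3MBTL1 (50 nM final) was preincubated 30 min at room temperature with biotinylated H3(1-15)K9me1 peptide (75 nM final), then 30 min with library compounds; streptavidin donor and nickel chelate acceptor beads (10 ug/mL final) added, 30 min dark.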
BAZ2B block: inhibitors of human BAZ2B bromodomain; Q9UIF8; AlphaScreen BAZ2B-H3K14Ac peptide displacement; Potency, µM (series often up to 114 µM), without a hit: at the highest dose activity change, negative = inhibition, most hits filed as inhibitors; 4.4% of 360,000 active; note: % is set by controls: 0 for no effect and ±100 for the full control effect; nearly all actives have a fitted effect of over 60% in size
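AlphaScreen luminescence quantifies BAZ2B engagement of H3K14Ac peptide; the protein and biotinylated peptide are both at 50 nM final, buffer PBS pH 7.4 with 0.01% Tween-20, all steps at room temperature.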
G9a block: blocks human histone lysine methyltransferase G9a | 8.8% of 350,000 active | Potency, µM (highest dose often 102 µM), inactives show top-dose activity, negative = inhibition, most hits filed as inhibitors | AID 504332 | G9a H3K9 monomethylation, AlphaScreen, 2 h; note: % is set by controls: 0 for no effect and ±100 for the full control effect; nearly all actives have a fitted effect of over 75% in size
Target sequence (Q96KQ7 913-1193 limits assumed): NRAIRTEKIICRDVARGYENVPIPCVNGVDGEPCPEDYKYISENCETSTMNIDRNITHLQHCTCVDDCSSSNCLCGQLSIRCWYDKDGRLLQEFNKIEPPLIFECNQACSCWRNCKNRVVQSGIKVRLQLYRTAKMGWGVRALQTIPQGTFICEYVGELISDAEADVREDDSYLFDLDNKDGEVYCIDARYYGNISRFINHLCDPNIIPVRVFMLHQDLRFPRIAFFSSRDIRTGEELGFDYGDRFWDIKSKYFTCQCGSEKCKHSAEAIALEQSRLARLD
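Enzyme 20 nM + cpd, 15 min RT; add b-H3K9 pep 500 nM / SAM 20 uM; 2 h RT; anti-H3K9me1 Ab 0.5 ug/mL + SA donor / anti-rabbit acceptor beads 20 ug/mL each, 10 min; AlphaScreen read.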
HP1b chromo inh: blocks HP1-beta chromodomain binding to methylated histone tails. P83916. AlphaScreen HP1-beta / biotin-H3K9me3 peptide binding. Potency, µM (titrated, usually from 114 µM), inactives show top-dose activity change, negative = inhibition, most hits filed as inhibitors. 0.56% of 390,000 active; note: nearly all actives have a fitted effect of over 70% in size
Target sequence (P83916 whole entry, looked up): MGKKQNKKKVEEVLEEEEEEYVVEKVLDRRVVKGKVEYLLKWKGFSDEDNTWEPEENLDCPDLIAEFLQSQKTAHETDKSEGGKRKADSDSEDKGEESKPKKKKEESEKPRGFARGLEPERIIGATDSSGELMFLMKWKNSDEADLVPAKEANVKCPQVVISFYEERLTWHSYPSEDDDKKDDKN
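AlphaScreen: HP1-beta (50 nM) preformed 30 min with biotin-H3(1-18)K9me3 peptide (50 nM) in PBS pH 7.4, 0.01% Tween-20. Compound added for 30 min at RT, then streptavidin donor/nickel chelate acceptor beads (10 ug/mL) for 30 min.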
JMJD2A Tudor inh: JMJD2A Tudor domain (human) inhibition. AlphaScreen JMJD2A-Tudor / H3K4me3 peptide binding. Potency, µM (titrated, usually from 114 µM), without a hit: at the top dose activity change, negative = inhibition, actives largely listed as inhibitors. 4.4% of 390,000 active. AID 504339; note: % is set by controls: 0 for no effect and ±100 for the full control effect; nearly all actives have a fitted effect of over 50% in size
Active calls of the source: *; ? = inconclusive; . = no result shown; ! = not confirmed by another sample; [ ] = remark or other dose. Calls come from the whole dose curve; as a rule, active = well fitted inhibition curve with a large enough effect; inconclusive = small, poorly fitted or top-dose-only effect; inactive = no such curve, though single readings can be large or run the other way. Potency is the fitted concentration of half-maximal effect.

SMILES | L3MBTL1 inh | BAZ2B block | G9a block | HP1b chromo inh | JMJD2A Tudor inh
O=[N+]([O-])c1ccccc1CN1CCN(Cc2ccccn2)CC1 | . | 50µM* | 4µM* | -10% | 0.79µM*
Fc1ccc(-n2ncc3c(NCCCn4ccnc4)ncnc32)cc1 | . | -22% | -1%[59 µM] | 9% | -22%
Cc1cccc(C(=O)NNC2=C(C(=O)C(F)(F)F)CCC2)c1O | . | 18µM* | ? | -22% | 79µM*
CCN(Cc1ccccc1)C(=O)CSc1nncn1C | 3% | ? | 56µM* | 28% | -23%
COc1ccc(C)cc1NC(=O)C1CCCN1C(=O)OCc1ccccc1 (centres undefined) | -2% | -2% | 7%[59 µM] | 41% | 9%
O=S(=O)(Nc1ccncc1)c1ccccc1 | -3% | ? | 50µM* | 47% | 12%[57.1 µM]
C=CCn1c(-c2csc3c2CCC(C)C3)n[nH]c1=S (centres undefined) | -4% | -35% | 1.4µM* | 6% | ?
CCCCC12CN3CC(C)(CN(C1)C3c1ccc(OCc3ccccc3)cc1)C2=O (centres undefined) | . | 3% | -4%[59 µM] | 56% | 1%
C=CCn1c(SCC(=O)N(C)CC(=O)Nc2ccc(C)cc2)nnc1-c1ccncc1 | -3% | . | . | 2% | -19%
O=C(c1cc2ccccc2oc1=O)N(Cc1cccs1)Cc1cccs1 | -1% | 4% | 5%[59 µM] | -16% | 28µM*
Cn1c(/C(C#N)=N/O)nc2ccccc21 | -1% | 71µM* | ? | 7% | ?
CCOc1c(Br)cc(CNc2ccc3c(c2)OCCO3)cc1OC | . | 35µM* | 3.2µM* | -81% | 50µM*
NC(C(=O)N[C@@H]1C(=O)N2C(C(=O)O)=C(Cl)CS[C@H]12)c1ccccc1 (some centres undefined) | . | . | 2.4µM*! | . | .
COc1ccc(C2=NN(C(=O)c3ccccc3)C(c3ccc(OC)c(OC)c3)C2)c(O)c1 (centres undefined) | . | -26% | 71µM* | -7% | -33%
COc1cc(-c2nnc(SCC(=O)NC3CCCC3)n2C)cc(OC)c1O | . | -8% | 79µM* | 51% | -2%
COc1ccc(NC(=O)CN(C)C(=O)Cn2cnc3c2c(=O)n(C)c(=O)n3C)cc1 | 10% | 12% | 21%[2.33 µM] | 20% | -10%
Cc1nn(C)c2c1c(C(F)(F)F)cc(=O)n2C(C)C(=O)NCCc1ccc(Cl)cc1 (centres undefined) | . | 2% | 4%[59 µM] | -24% | -19%
CCn1c(C(=O)N2CCCC(C(=O)NCCCOC)C2)cc2sccc21 (centres undefined) | . | -2% | 3%[59 µM] | 27% | -17%
COc1ccc(CCNC(=O)C(=O)NCC(c2ccco2)S(=O)(=O)c2ccccc2)cc1OC (centres undefined) | . | -6% | -21%[59 µM] | 33% | -11%
CCOc1ccc2c(c1)C(C)=CC(C)(C)N2S(=O)(=O)c1ccc(F)cc1 | -6% | -2% | -11% | 52% | 10%
CCC(C)Nc1nc(-c2c[nH]c3ccccc23)cs1 (centres undefined) | . | 25µM* | 11µM* | ? | 35µM*
COC(=O)c1ccc(N2C(=O)CC(SCCN)C2=O)cc1 (centres undefined) | 4% | -4% | 14µM* | 18% | ?
COc1ccc(NC(=O)CN(C)CC(=O)NC2CCCCC2C)cc1 (centres undefined) | 3% | 10% | 28µM* | 41% | -5%
O=S1(=O)CCC(NC(=S)NC2CCS(=O)(=O)C2)C1 (centres undefined) | 2% | -31% | -1%[59 µM] | 26% | -2%
CCCCN(Cc1ccco1)C(=O)C1CCCN(c2ncnc3c2nc2n3CCCCC2)C1 (centres undefined) | . | ? | 79µM* | 37% | ?
SMILES | L3MBTL1 inh | BAZ2B block | G9a block | HP1b chromo inh | JMJD2A Tudor inh
COc1cc(OC)cc(OC(=O)c2cccc(S(=O)(=O)N3CCN(C)CC3)c2)c1 | -4% | -8% | ? | 4% | -23%
O=C(NC(=S)Nc1cccc([N+](=O)[O-])c1)c1ccco1 | 10% | 6% | -11%[59 µM] | 30% | 1%
COc1ccc(C2CC(c3ccccc3)=NN2C(=O)COC(=O)c2cccnc2)cc1 (centres undefined) | -11% | -37% | 18µM* | 38% | -8%
CCN(CC)S(=O)(=O)c1ccc(O)c(NC(=O)c2cc(-c3cc(OC)c(OC)c(OC)c3)nc3ccccc23)c1 | . | -21% | 7.9µM* | -36% | ?
CCc1cc2c(CN3CCN(Cc4ccccc4)CC3)cc(=O)oc2cc1O | . | ? | 45µM* | 41% | ?
O=C(Cc1ccc(Cl)cc1)N1CCN(c2ccc(F)cc2)CC1 | . | -20% | 42%[0.501 µM] | 83% | -19%
O=[S+]([O-])(c1ccc2c(c1)OCCO2)N1CCN([S+](=O)([O-])c2c(F)cc(O)cc2F)CC1 | . | . | . | . | -23%
O=C(NCc1cccnc1)c1ccc(-c2ccccc2[N+](=O)[O-])o1 | 0% | -2% | -1%[59 µM] | 20% | -1%
